# Assay outcomes from PubChem.
# HCMV inh: qHTS Assay for inhibitors of the human cytomegalovirus (HCMV). actives 4.5% (n = 410,000). HFF cells, HCMV-luciferase reporter, 72 h; hits give low values. activity change, negative = inhibition, % at 57.5 µM. AID 1259415, 2018; in the data active = activity change below about -60%; inconclusive = no clear call, values can overlap the other calls; inactive = above about -39%
#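 Human foreskin fibroblasts infected with luciferase-reporter HCMV at MOI 1 PFU/cell, compounds at two doses. Luciferase measured 72 h post infection; normalized to buffer-only basal and Salinomycin (10uM) controls.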
# FMDV inh: High Throughput Screening for Foot and Mouth Disease Virus Antivirals. FMDV antiviral cell-based qHTS. Potency, µM (top dose mostly 57.9 µM), for inactives: at the highest dose activity change, negative = inhibition, usual class: inhibitors. actives 1.2% (n = 410,000). AID 1159524, 2015; calls by dose curve; tested in HEK293T cells; also: read-out not given here; potency is read from the fitted curve at half-maximal effect; nearly all actives have a fitted effect of over 45% in size
# VACV mCherry inh: qHTS for Stage-Specific Inhibitors of Vaccinia Orthopoxvirus: mCherry Reporter Primary qHTS. Potency, µM (series often up to 36.5 µM), for the others: at the top dose activity change, negative = inhibition, usual class: inhibitors. Vaccinia virus mCherry reporter infection, fluorescence. actives 0.63% (n = 310,000); calls by dose curve; tested in A549 cells; also: potency is read from the fitted curve at half-maximal effect; nearly all actives have a fitted effect of over 35% in size
# Vaccinia Venus: qHTS for Stage-Specific Inhibitors of Vaccinia Orthopoxvirus: Venus Reporter Primary qHTS | Potency, µM (series often up to 36.5 µM), without a hit: top-dose activity change, negative = inhibition, usual class: inhibitors | AID 720580, 2013 | actives 0.46% (n = 330,000) | Vaccinia virus Venus reporter expression, fluorescence; calls by dose curve; tested in A549 cells; also: potency is read from the fitted curve at half-maximal effect; nearly all actives have a fitted effect of over 30% in size
# HCV inh: qHTS Assay for Inhibitors of Hepatitis C Virus (HCV) | actives 3.4% (n = 340,000) | Huh7.5.1 HCVcc-Cre infection, luciferase reporter, 44 h | Potency, µM (highest dose often 41.8 µM), inactives show at the top dose activity change, negative = inhibition, usual class: inhibitors; active = well fitted inhibition curve with a large enough effect; inconclusive = small, poorly fitted or top-dose-only effect, or another doubt; inactive = no such curve, though single readings can be large or run the other way; also: potency is read from the fitted curve at half-maximal effect
#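 Cells seeded at 1,000/well and cultured 4 h, then compounds added followed by HCVcc-Cre virus (~0.5 moi). After 44 h further culture, luciferase substrate was added, plates held 15 min at room temperature, and luminescence read for 15 sec.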
# Active calls of the source: *; i = inactive; u = inconclusive; x = no result given; ! = a repeat was not active; [ ] = another dose, or the depositor's remark. Compounds with a hit are over-represented: about 7.3% of the library has one in this group of screens. % is scaled to controls: 0 for no effect and ±100 for the full control effect.
SMILES,HCMV inh,FMDV inh,VACV mCherry inh,Vaccinia Venus,HCV inh
Cc1sc2ncn(CC(=O)N(C)c3ccc(C(C)C)cc3)c(=O)c2c1S(=O)(=O)N1CCC(C)CC1,-11,-18%,-14%,-9%,x
CC(=O)c1ccc(NC(=O)c2cccc(NC(=O)N3CCSc4ncccc43)c2)cc1,0,-14%,-15%,-14%,x
COc1ccc(-n2cc(-c3ccccc3)c3c(NCCc4ccc(OC)c(OC)c4)ncnc32)cc1,u,u,-19%,-21%,x
COc1ccc(OC)c(-c2ccnc(-n3ncc(C(=O)NC(C)(C)CO)c3C3CC3)n2)c1,x,34%,-14%,0%,x
CCCOc1ccc(/C=N/NC(=S)Nc2ccccc2[N+](=O)[O-])c(O)c1,-101*,u,2.8µM*,u,u
Cc1ccccc1C(=O)Oc1cccc(Nc2ncnc3ccccc23)c1,128,16µM*,u,u,u
N#CCCn1cc(/C=C2\NC(=S)N(c3ccccc3)C2=O)c(-c2ccc(F)cc2)n1,-63*,-26%,u,-13%,-8%
COc1cccc(CC(=O)NCc2ccc3c(c2)CCN3C(C)=O)c1,-3,16%,-10%,-8%,x
O=C(Nc1ccc(OC(=O)N2CCCC2)cc1)N1CCOCC1,10,0%,-17%,-1%,17%
CCOC(=O)C1(CCc2ccccc2)CCN(Cc2ccc(OC)cc2)CC1,8,-8%,i,1%,19%
NC(=S)N/N=C/c1ccc2cccc(OCc3ccccc3)c2n1,-68*,-22%,u,u,11µM*
CCN(CC)CCCNC(=O)c1nn(C)c2c1CSc1ccccc1-2,6,-11%,-4%,-6%,x
CCOC(=O)Cc1nnc(NC(=O)c2ccccc2OCC)s1,-3,-9%,x,u,u
CCc1c(C(=O)c2ccc(Cl)cc2)oc2c(C)c3oc(=O)cc(C)c3cc12,x,0%,x,-11%,1%
Cc1ccc(S(=O)(=O)N2C[C@H]3C(=O)C[C@@H](c4ccccc4)N(S(C)(=O)=O)[C@H]3C[C@H]2c2ccccc2)cc1,-95*,-1%,13%,-5%,x
Cc1nonc1OCCN1CCN(c2ccc([N+](=O)[O-])cc2)CC1,-16,u,i,-3%,u
O=C(O)Cc1csc(NC(=O)c2ccco2)n1,-6,-1%,x,-14%,0%
O=C(O)c1nn(CCOc2c(Cl)cccc2Cl)c(=O)c2ccccc12,-75*,-3%,11µM*,9%,11%
Nc1nc(Nc2ccccc2F)nc(N2CCCC2)c1[N+](=O)[O-],58,13%,-19%,u,8.9µM*
COC(=O)c1ccccc1C(=O)NCC1Cc2cc(-c3nc(C)cnc3C)ccc2O1 (stereo unspecified),x,-3%,-3%,-1%,x
Cc1cc(S(=O)(=O)NCC(c2ccc3c(c2)OCO3)N2CCOCC2)ccc1F (stereo unspecified),-64*,6%,x,x,3%
O=C(CSc1nc(=O)[nH]c2c1CCCC2)Nc1ccccc1C(F)(F)F,85,-21%,-6%[7.34 µM],-5%[7.34 µM],x
Cc1nc(-c2cccc(NC(=O)COc3ccc(Cl)cc3)c2)cs1,-64*,u,-7%,-21%,x
COc1ccc(/C(C)=N/Nc2ccc(C(=O)O)cc2)c(OC)c1,86,49%,-13%,-12%,33%
COc1ccc(C2=CC(=O)N(CCN)C2)cc1,3,x,x,x,x
SMILES,HCMV inh,FMDV inh,VACV mCherry inh,Vaccinia Venus,HCV inh
c1ccc2c(CCNc3ncnc4nc[nH]c34)cccc2c1,-35,32µM*,x,x,11µM*
O=C(/C=C/Sc1ccccc1)c1ccccc1,-83*,x,-10%,-5%,u
O=C(CN1CCN(S(=O)(=O)c2cc(C(F)(F)F)ccc2Cl)CC1)N1CCc2ccccc2C1,-28,u,x,x,11µM*
COc1ccc(C(=O)Nc2ccc(N3CCN(C(=O)c4ccccc4C)CC3)cc2)cc1,-82*,u,i,-18%,11µM*
Cn1c(=O)c2c(nc(NCc3ccccc3)n2Cc2ccc(Cl)c(Cl)c2)n(C)c1=O,-76*,u,u,u,x
COc1ccc(NCc2nnc(SCC(=O)c3ccc(OC)cc3)o2)cc1,-8,0%,x,x,u
Cc1cccnc1NC(=O)CCCc1c[nH]c2ccccc12,15,12%,-6%,-10%,0%
c1ccc(C2=Nn3c(nnc3-c3ccncc3)SC2)cc1,-73*,-24%,i,-5%,22%
COC(=O)c1[nH]c2ccccc2c1NC(=O)c1ccccc1F,6,-6%,x,x,13µM*
NC(=O)CC(NC(=O)c1ccccc1)c1ccc(NC2CCCCCCC2)c([N+](=O)[O-])c1 (stereo unspecified),-99*,u,-21%,-23%,-21%
COc1ccc(-c2cn3c(C)c(C(=O)N4CCN(c5ccccc5F)CC4)sc3n2)cc1,-60*,-11%,15%,-10%,u
O=C(Cc1ccc(NC(=O)C2CCCN(C(=O)CCc3ccccc3)C2)cc1)Nc1cccc(C(=O)N2CCCCC2)c1 (stereo unspecified),u,u,-22%,u,7.9µM*
COc1ccc(Nc2ncc(C(=O)N3CCN(c4ccc(F)cc4)CC3)c3ccccc23)cc1,-105*!,u,-21%,-15%,11µM*
CCOc1ccc(NC(=O)CSc2nnc3c(n2)[nH]c2ccc(S(=O)(=O)N(C)C)cc23)cc1,x,x,-15%,-14%,x
O=C(Cn1c(=O)n(Cc2nc(-c3ccccc3)no2)c(=O)c2cc3c(cc21)OCO3)Nc1ccc(Cl)cc1,9,3%,-11%,-10%,x
Cc1ccc(Oc2nnc(-c3ccc(C)cc3)c3ccccc23)cc1,7,8%,-15%,-12%,u
Cc1nc2ncnn2c(N2CCCC(C(=O)Nc3ccc4c(c3)CCC4)C2)c1C (stereo unspecified),-101*,25µM*,x,x,10µM*
COc1ccc(CN2C[C@H](Sc3nc4ccccc4[nH]3)C[C@H]2C(=O)N2CCCN(C)CC2)cc1C,x,-12%,2%,14%,x
O=C(Nc1nccs1)c1ccccc1Br,16,41%,x,x,-3%
CCOc1ccc(OCCn2ccnc2)cc1,8,-22%,-11%,-1%,19%
COc1ccc(S(=O)(=O)N2CCC[C@H]2C(=O)N2CCC[C@H]2C(=O)N[C@@H](C)c2ccccc2)cc1C,-101*,-8%,-2%,0%,x
C=CCn1c(=O)c2ccccc2n2c(SCC(=O)Nc3sc(C(=O)N(CC)CC)c(C)c3C(=O)OCC)nnc12,u,0%,x,x,6.3µM*!
COc1cc2ccccc2cc1C(=O)NNC(=O)c1ccccc1O,-91*,x,x,x,x
C(=N\Nc1nc2ccccc2s1)/c1ccccn1,-97*,3.5µM*,13µM*,u,1.8µM*
